Laboratory results as given in PubChem BioAssay (NCI).
The panel holds about 83,000 compounds, 20% with a hit somewhere; the sample as a whole holds those more often.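 The endpoint reported here, percent growth, reads 100 for growth as untreated, 0 for no net growth and -100 for all cells dead.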 A number with no mark means an inactive call. Calls of active or inactive are those of the source.

What follows are compounds tested on NCI-H226 lung (assay: NCI-60 one-dose screen, 48 h (100 = growth as untreated, 0 = no growth, -100 = all killed)). Conditions: 10 µM unless noted.
Experimental: Growth inhibition of the NCI-H226 human Non-Small Cell Lung tumor cell line is measured as a screen for anti-cancer activity. Cells are grown in 96 well plates and exposed to the test compound for 48 hours. Compounds are tested at a single concentration, which is 10^-5 M for most compounds. The reported endpoint is percent growth (GI% or GIPRCNT), where numbers from 0 - 100% represent growth inhibition, and numbers from -100% - 0 represent cell death. For example, a value of 40 represents 60% growth inhibition. A value of 0 means no net growth occurred over the course of the experiment. A value of -40 indicates 40% of cells at the beginning of the experiment died by the end of the experiment. A value of -100 means all cells are dead at the end of the experiment.
NCI-60 Human Tumor Cell Lines Screen was performed using the standard one-dose NCI protocol, which is described in more detail at https://dtp.cancer.gov/discovery_development/nci-60/default.htm.
Compounds with GIPRCNT values below 10 were considered active. Activity score was based on GIPRCNT using the following formula: […]
Score is 0 for GIPRCNT values of 100 or above, 50 for GIPRCNT values of 0, and 100 for GIPRCNT values of -100.

SMILES | growth
O=c1/c(=C\c2ccc(-c3ccccc3)o2)sc2nc(-c3ccccc3)nn12 | 109%
C=CCn1c(SCC(=O)c2ccc(Br)cc2)nnc1-c1c[nH]c2ccccc12 | 90.1%
CN(C)CCCNc1c2ccccc2nc2c1oc1ccc(Cl)cc12 | 28.5%
CCN1C(=S)N(CC)C2C1NN=C1SC(c3ccccc3)=CC(=O)N12 (stereo not given) | 101%
CCCCN1C(=O)/C(=c2\sc3n(c2=O)C2C(NN=3)N(CC)C(=O)N2CC)c2cc(Cl)ccc21 (stereo not given) | 89.8%
COc1cccc(COc2ccc(/C=C3/C(=O)Nc4cc(Cl)ccc43)cc2)c1 | 84.9%
O=C(N/N=C/c1ccc([N+](=O)[O-])s1)c1[nH]c2ccc(Br)cc2c1-c1ccccc1 | 23.7%
Cn1cc(-c2cc(N)n3nc(-c4cn(C)c5ccc(Br)cc45)cc3n2)c2cc(Br)ccc21 | 109%
COc1ccc(Cc2nn(CC(=O)N/N=C/c3ccc(Cl)cc3)c(=O)c3c(C)noc23)cc1 | 69.8%
CS(=O)(=O)c1ccc(-n2cc(/C=C/C(=O)c3ccc(NC(=O)CO[N+](=O)[O-])cc3)c(-c3ccc(Cl)cc3)n2)cc1 | 72.2%
Fc1ccc(-c2nc(C(Cl)Cl)nc3cc(-c4ccccc4)nn23)cc1 | 74.7%
NS(=O)(=O)c1cccc(Nc2nc(SCC(=O)c3ccc([N+](=O)[O-])cc3)nc3ccccc23)c1 | -20.9% (active)
COc1cc(-c2nc3ccc(-c4nnc(SCC(=O)Nc5ccc(C(=O)/C=C/c6ccc(Cl)cc6)cc5)o4)cc3[nH]2)cc(OC)c1OC | 91.7%
NS(=O)(=O)c1cccc(Nc2nc(SCC(=O)c3ccc(Br)cc3)nc3ccccc23)c1 | 4.97% (active)
CCOc1ccc2nc(NC(=O)c3ccc(C(F)(F)F)cc3)sc2c1 | 107%
Nc1nc(N)c2c(n1)NC(c1ccc(C(F)(F)F)cc1)CC(c1ccc(Nc3nc(NCCO)nc(Nc4ccc(Cl)cc4)n3)cc1)=N2 (stereo not given) | -40.7% (active)
NS(=O)(=O)c1ccc(Nc2nc(Nc3ccccc3)nc(-n3nc(-c4ccccc4)cc3-c3ccccc3)n2)cc1 | 40.7%
CCOC(=O)c1sc(NCC(=O)Nc2cccc([N+](=O)[O-])c2)c(C(=O)OCC)c1C | -33.7% (active)
CCOC(=O)c1sc(N)c(C(=O)OCC)c1C | 59.7%
CSc1ccc2c(c1)N(C(=O)/C(C#N)=C/c1c[nH]c3ccccc13)c1ccccc1S2 | 50.4%

SMILES | growth
[Cl][Ru].c1ccc(-c2cccc(-c3ccccn3)n2)nc1.c1ccc(-c2ccnc3c2ccc2c(-c4ccccc4)ccnc23)cc1 | 80.1%
COc1cccc(-c2nn(-c3ccccc3)cc2-c2ccnc(N3CCN(C(=O)Nc4ccc(F)cc4)CC3)c2)c1 | 66.7%
CCN1CCN(/C(=N\c2sc(-c3ccccc3)nc2-c2ccccc2)c2ccccc2)CC1 | 56.2%
COc1cc(/C=C/C(=O)c2cc(OC)c(OC)c(OC)c2)ccc1OCc1ccc(F)cc1 | 49.5%
CN(C)CCCNc1c2ccc(Cl)cc2nc2c1oc1ccccc12 | 1.58% (active)
OC1CCN(CCCOc2c3ccccc3nc3c2oc2ccc(Cl)cc23)CC1 | 11.1%
O=C(N/N=C/c1ccc[nH]1)c1[nH]c2ccc(Br)cc2c1-c1ccccc1 | 35.9%
COc1cc2nc(-c3ccc(C(F)(F)F)cc3)cc(OCCCNCC3CCCO3)c2cc1OC (stereo not given) | 54.3%
O=C(CSc1nc2sc3c(c2c(=O)n1-c1ccc(Cl)cc1)CCCC3)NNC(=O)Nc1ccc(Cl)c(C(F)(F)F)c1 | 53.4%
COc1cccc(N2CCN(c3ncnc4c3[nH]c3ccc(F)cc34)C[C@@H]2C)c1 | -60.5% (active)
COc1ccc(-c2nc3ccc(-c4nnc(SCC(=O)Nc5ccc(C(=O)/C=C/c6ccc(Cl)cc6)cc5)o4)cc3[nH]2)cc1OC | 98.5%
c1ccc2c(NCCCn3ccnc3)c3oc4ccccc4c3nc2c1 | -1.35% (active)
Cc1[nH]nc2ncc(C#Cc3cncc(C(=O)Nc4ccc(CN5CCN(C)CC5)c(C(F)(F)F)c4)c3)cc12 | 3.71% (active)
O=C(N/N=C/c1cccs1)c1[nH]c2ccc(Br)cc2c1-c1ccccc1 | 50.9%
Cc1cc(=O)oc2cc(OCCCOc3ccc(/C=C/C(=O)Nc4ccc(Cl)cc4)cc3)ccc12 | 79.5%
CS(=O)(=O)Nc1ccc(-c2nn(-c3ccc(S(C)(=O)=O)cc3)cc2/C=C/C(=O)c2ccc(NC(=O)CO[N+](=O)[O-])cc2)cc1 | 89.3%
CNC(=O)c1cc(-c2ccc(NC(=O)Nc3ccc(N4CCOCC4)c(C(F)(F)F)c3)cc2)nc2cccnc12 | 54.8%
N#Cc1ccc(C(=O)CSc2nc(Nc3ccc(S(N)(=O)=O)cc3)c3ccccc3n2)cc1 | 105%
Cn1ccnc1C(=O)/C=C/c1ccc(NC(=O)Nc2ccccc2)cc1 | 35.9%
O=C(N/N=C/c1ccco1)c1[nH]c2ccc(Br)cc2c1-c1ccccc1 | 50.1%
